An excerpt weighted towards active compounds, which were near 5.2% of everything screened.
Sfp PPTase inh: Sfp phosphopantetheinyl transferase inhibition. Q9F4F7. Biochemical Sfp PPTase activity, qHTS. Potency, µM, inactives show largest response in the series, negative = inhibition, hits mostly inhibitors. actives 3.5% (n = 310,000);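 also: the enzyme is Sfp with the accession as filed and its product quenches rhodamine fluorescence; potency is read from the fitted curve at half-maximal effect; 0% = enzyme reaction without inhibitor and -100% = no enzyme wells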
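With Hepes-Na pH 7.6 buffer containing 10 mM MgCl2, Sfp (15 nM) modified BHQ-2-YbbR (12.5 uM) using rhodamine-CoA (5 uM). Two reads 30 minutes apart at 525/598 nm yielded each well's rate.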
Tau fluor cs: counter-screen for tau fibril formation inhibitors. tau K18 P301L Alexa594 fluorescence, heparin fibrillization. Potency, µM (top dose mostly 57.7 µM), without a hit: top-dose activity change, negative = decrease. actives 0.93% (n = 280,000); also: potency is read from the fitted curve at half-maximal effect; nearly all actives have a fitted effect of over 55% in size
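Human tau K18 P301L (15 uM unlabeled, 0.24 uM Alexa 594-labeled) in 100 mM sodium acetate pH 7 with 20 uM heparin, 6 hr at 37 C. ThT 30 uM added, 1 hr ambient; Alexa 594 FP and total fluorescence read at 555/632 nm.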
Tau fibril ThT: tau fibrillization inhibition (ThT binding). P10636. recombinant tau K18 P301L (four-repeat tau fragment), heparin-induced fibrillization, ThT fluorescence. Potency, µM (highest dose often 57.4 µM), for inactives: at the top dose activity, negative = inhibition, most hits filed as inhibitors. actives 2.1% (n = 270,000); also: potency is read from the fitted curve at half-maximal effect; nearly all actives have a fitted effect of over 55% in size
Target sequence (P10636 561-689 P618L limits assumed): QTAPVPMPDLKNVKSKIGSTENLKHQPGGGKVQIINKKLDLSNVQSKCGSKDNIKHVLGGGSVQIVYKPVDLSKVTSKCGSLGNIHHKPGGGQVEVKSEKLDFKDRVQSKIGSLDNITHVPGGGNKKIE
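Tau K18 P301L fragment (15 uM unlabeled plus 0.24 uM Alexa 594-labeled) in 100 mM sodium acetate pH 7 with compound, fibrillization induced by 20 uM heparin for 6 hr at 37 C. Thioflavin T (30 uM) added, fluorescence read after 1 hr (ex 450, em 510 nm).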
Coupling enz: inhibits coupling enzyme system, counter-screen for aldolase hits. coupling enzyme system counterscreen, AmpLite Red fluorescence. activity change, negative = inhibition, % at 58.2 µM, hits read low. actives 0.67% (n = 290,000). AID 2472; in the data active = activity change below about -30%
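Counterscreen lacking aldolase: glyceraldehyde-3-phosphate coupling-enzyme reagent preincubated 10 min at RT with compound (at 57.5 uM final), then substrate/coupling system with AmpLite Red added; fluorescence read at 525/598 nm after 20 min RT.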
Tau fibril FP: tau fibrillization inhibition (FP); P10636; Potency, µM (series often up to 57.7 µM), inactives show at the top dose activity, negative = inhibition, usual class: inhibitors; K18 P301L tau heparin fibrillization, Alexa594 FP, 6 h; actives 0.39% (n = 280,000); also: potency is read from the fitted curve at half-maximal effect; nearly all actives have a fitted effect of over 55% in size
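Compound effects on tau fibrillization are measured by Alexa 594 fluorescence polarization (ex 555, em 632 nm). K18 P301L tau is used at 15 uM with 0.24 uM labeled tracer, and 20 uM heparin induces aggregation over 6 hr at 37 C.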
* = called active by the depositor; ? = inconclusive; . = not tested or not shown; ! = not confirmed by another sample; [ ] = remark or other dose. Unless noted, calls follow the shape of the dose curve; as a rule, active = well fitted curve in the direction sought with a large enough effect; inconclusive = small, poorly fitted or top-dose-only effect, or another doubt; inactive = no such curve, though single readings can be large; an effect the other way counts as inactive or inconclusive. Unless noted, % is scaled to controls: 0 for no effect and ±100 for the full control effect.

SMILES | Sfp PPTase inh | Tau fluor cs | Tau fibril ThT | Coupling enz | Tau fibril FP
O=C(Nc1nc(=O)c2ccccc2s1)c1ccc(F)cc1 | 56µM* | -2% | -14% | -7 | -10%
CCOc1ccc(/C=N/n2c(COc3ccccc3)n[nH]c2=S)cc1OC | 56µM* | . | . | 4 | .
CC(=O)Nc1cccc(N=NN2CCOCC2)c1 | 9% | -15% | ? | 1 | ?
O=C1CSC(c2ccccc2[N+](=O)[O-])N1c1ccc(O)cc1 (stereo not drawn) | 50µM* | -4% | -4% | 8 | 3%
Cc1ccc(-n2c(O)c(/C=N/Nc3ccc(S(=O)(=O)N4CCOCC4)cc3[N+](=O)[O-])c3ccccc3c2=O)c(C)c1 | -18% | ? | 13µM* | -7 | -9%
CCCCOC(=O)Nc1nnc(C(C)C)s1 | 9% | 1% | 8% | 1 | -12%
Nc1ccc(C(=O)N/N=C\c2cc(N=Nc3cccc4ccccc34)ccc2O)cc1 | -7% | ? | 3.2µM* | 1 | 13%
COc1cc(/C=C/C(=O)c2c(O)ccc3c(C)cc(=O)oc23)ccc1O | -16% | -21% | 16µM* | 3 | -3%
Cc1ccc(S(=O)(=O)c2c(Nc3ccc(C)c(C)c3)sc(C(=O)c3ccc4c(c3)OCO4)c2N)cc1 | . | -10% | 4% | . | -11%
Cc1cc(C)nc(NS(=O)(=O)c2ccc(NC(=O)c3nc(SC(C)C)ncc3Cl)cc2)n1 | . | -16% | -16% | . | -10%
C=CCNC(=O)c1ccc(-c2ccc([N+](=O)[O-])cc2)o1 | 25µM* | -1% | ? | 5 | -2%
O=C(O)Cc1ccc(N=Nc2c(O)c(C(=O)O)cc3ccccc23)cc1 | -13% | -27% | 13µM* | -9 | ?
Cc1ccc(NC(=O)CN2C(=O)S/C(=C\c3cccn3C)C2=O)cc1 | -20% | -14% | -1% | 0 | -10%
CCCC[C@]12Cc3cc(OC)c(OC)cc3C(O1)C1=C(O2)C(=O)c2ccccc2C1=O | -24% | . | . | -36* | .
CCn1cc2nc(SCC(=O)Nc3ccccc3C(F)(F)F)n(Cc3ccc(C)cc3)c(=O)c2n1 | . | -16% | -15% | . | 4%
Cc1ccc(S(=O)(=O)NCl)cc1 | 5.6µM* | . | . | . | .
Cc1noc(C)c1-c1cncnc1NCc1cccnc1 | 56µM* | . | . | 5 | .
Brc1ccccc1/C=N/Nc1ccccn1 | 16% | -2% | 0% | -1 | 10%
C/C(=N/Nc1nc(-c2ccccc2)cc(-c2ccccc2)n1)c1ccc(N)cc1 | -21% | ? | ? | 0 | 0%
C=CCn1c(C)cc(-c2csc(NC)n2)c1C | 25µM* | 5% | 5% | -25 | 4%
O=C(O)CC(C(=O)O)N1C(=O)/C(=C/c2ccc(-c3nc4ccccc4s3)o2)SC1=S (stereo not drawn) | 8.9µM* | -26% | 7.9µM* | 0 | ?
CCOc1ccc2nc(NC(=O)Nc3ccccc3)sc2c1 | 6% | ? | ? | 3 | -8%
O=C1c2cccc3c(O)ccc(c23)C(=O)N1Cc1ccco1 | 7.1µM* | -25% | ? | -9 | -10%
Cc1nc(C)c(CCNS(=O)(=O)c2ccc(C)c(C)c2)s1 | . | -13% | -11% | . | -1%
CCc1ccccc1NC(=O)c1ccc2c(c1)CCCN2S(C)(=O)=O | . | -8% | -9% | . | -14%
SMILES | Sfp PPTase inh | Tau fluor cs | Tau fibril ThT | Coupling enz | Tau fibril FP
Cc1oc(-c2ccc(C(F)(F)F)cc2)nc1CN(Cc1ccccn1)C[C@@H]1CCC(=O)N1 | -19% | -4% | -9% | 2 | -2%
COC(=O)c1cc(Cl)c(NC(=O)c2ccc(C(C)(C)C)cc2)cc1OC | 14µM* | -10% | ? | -1 | 9%
CCn1c(=O)c(C(=O)Nc2ccccc2C)c(O)c2ccccc21 | 10% | -7% | -9% | 1 | 0%
Cn1cc(CNCc2cn[nH]c2-c2ccc(F)cc2)c(-c2ccc3c(c2)OCCO3)n1 | 8% | -8% | -7% | 2 | -6%
Cc1ccoc1C(=O)NCCNc1ccc(Cl)cc1[N+](=O)[O-] | -22% | -24% | 11µM* | -4 | 4%
Cc1ccc([C@@H]2[C@@H]3C(=O)N(C)C(=O)[C@@H]3[C@]3(C)C(=O)N(Cc4ccc(-c5ccccc5)cc4)CC(=O)N23)o1 | 50µM* | . | . | 5 | .
O=C(N/N=C/c1ccc(-c2cccc(C(F)(F)F)c2)o1)c1ccccc1O | -19% | -20% | -15% | -1 | -11%
CCCCCCSC1=C(C#N)C(c2ccccc2)CC(=O)N1 (stereo not drawn) | 6% | -6% | -10% | 4 | 0%
CC(C)c1cc(=O)n2[nH]c(N)nc2n1 | 79µM* | 7% | -6% | -3 | 5%
CCCC(=O)Nc1sc(C)c(C)c1C#N | -22% | -2% | -4% | -1 | -3%
O=C(Cn1c(SCCOc2ccc(Cl)cc2)nc2ccccc21)N1CCCCC1 | . | 4% | -4% | . | 4%
CCCN1/C(=C2/SC(=S)N(CC)C2=O)C=Cc2ccccc21 | ? | ? | ? | -7 | 4%
COc1ccccc1/C=N/Nc1cc(C)nc(N2CCOCC2)n1 | 16% | ? | . | -1 | 14%
CC(C)c1ccc(C2c3c(-c4ccccc4O)n[nH]c3C(=O)N2CCc2ccccc2)cc1 (stereo not drawn) | . | ? | -4% | . | -7%
COc1ccc(NC(=O)Nc2cc3oc4ccccc4c3cc2OC)cc1 | -20% | 8.9µM*[quencher] | ? | 1 | ?
COc1ccc(NC(=O)CSc2sc3c(O)cc(=O)[nH]c3c2C#N)c(OC)c1 | ? | . | . | 0 | .
O=C(NCc1cccnc1)c1ccc(-c2cccc(Cl)c2Cl)o1 | 16µM* | 6% | 9% | -3 | -9%
COc1cccc(C(=O)CSc2nnnn2C)c1 | 50µM* | -13% | -16% | 3 | -14%
COc1ccccc1/C=C/C(=O)/C=C/c1ccccc1O | -2% | -28% | 14µM* | -13 | ?
C/C(=N\Nc1ccc([N+](=O)[O-])cc1)c1ccco1 | 13% | ? | 5µM* | -2 | 9%
COc1cccc(-c2nc(NCc3cccs3)c3ccccc3n2)c1 | 15% | . | . | 4 | .
Cc1cccc(C(=O)N/C(=C/c2ccco2)C(=O)N2CCCCCC2)c1 | 50µM* | . | . | . | .
O=C(NCCC(=O)N1CCNC1=O)OCc1ccccc1 | 50µM* | -3% | -1% | 0 | 4%

Screening results deposited in PubChem BioAssay by National Center for Advancing Translational Sciences (NCATS).
